{"source": "PubChem BioAssay (NCI)", "note": "Where “and” joins values, the source holds several entries; their conditions need not be identical. Equal values may be shown once. The panel holds about 83,000 compounds, 20% with a hit somewhere; the sample as a whole holds those more often.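 Single-concentration screen, 48 h exposure, 96-well plates. Endpoint: percent growth. Below 10 = active.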 A number with no mark means an inactive call. Calls of active or inactive are those of the source."}
{"system": "MDA-MB-468 breast", "assay": "NCI-60 one-dose screen, 48 h (100 = growth as untreated, 0 = no growth, -100 = all killed)", "conditions": "10 µM unless noted"}
{"smiles": "C=CCn1c(-c2nc3ccc(C(=C(C#N)C#N)c4ccccc4)cc3[nH]2)cc2cc(Br)ccc21", "growth": "42.6%"}
{"smiles": "COc1cc(-c2nc3ccccc3o2)cc(CN2CCCCC2)c1O", "growth": "67.1%"}
{"smiles": "N=C(N)c1ccc(-c2ccc(-c3cc(Cl)cc(Cl)c3)s2)s1", "growth": "-63.4% (active)"}
{"smiles": "O=C(Nc1ccc(I)cc1)c1cccc([N+](=O)[O-])c1O", "growth": "2.17% (active)"}
{"smiles": "Clc1ccc2c(c1)NC1(CCSc3ccccc31)n1nccc1-2", "note": "(stereo not given)", "growth": "106%"}
{"smiles": "CC(=O)N1N=C(c2cccc(-n3cccc3)c2)CC1c1cccc(F)c1", "note": "(stereo not given)", "growth": "90.4%"}
{"smiles": "O=C1c2ccccc2Cc2cccc(Cl)c21", "growth": "92.7%"}
{"smiles": "Nc1c2c(c(O)c3c1=C(CO)C=N3)=NCCS2=O", "note": "(stereo not given)", "growth": "-79.6% (active)"}
{"smiles": "C=C1C(=O)O[C@H]2[C@H]1CC/C(COC(=O)c1cc3cc(OC)ccc3[nH]1)=C\\CC[C@@]1(C)O[C@@H]21", "growth": "-76.3% (active)"}
{"smiles": "CSc1ccc2c3c(n(C[C@H](O)CO)c(=O)c2c1)-c1ccccc1C3=O", "growth": "39.8%"}
{"smiles": "CCN(CCCCCCCCCCN1CC(=O)N(CCCCCCCCCCN(CC)Cc2ccccc2OC)CC1=O)Cc1ccccc1OC", "growth": "-87.8% (active)"}
{"smiles": "COc1ccc(/C=N\\NC(=O)c2cnn(CC(O)c3ccccc3)c2N)cc1OCc1ccc(Cl)cc1", "note": "(stereo not given)", "growth": "76.8%"}
{"smiles": "CN1CCN(CC(=O)N2c3cccc4cccc(c34)N(C(=O)CN3CCN(C)CC3)C2c2cn(-c3ccccc3)nc2-c2cccc([N+](=O)[O-])c2)CC1", "growth": "-68.9% (active)"}
{"smiles": "CC1(C)CCC(=NNC(N)=S)CC1", "growth": "103%"}
{"smiles": "CC(=O)CCC(=O)OCc1cc(=O)c(O)co1", "growth": "101%"}
{"smiles": "Cc1ccc(Sc2ccccc2N)cc1", "growth": "81.2%"}
{"smiles": "N=C(N)c1ccc(-c2ccc(-c3ccc(Cl)cc3)s2)nc1", "growth": "-56.4% (active)"}
{"smiles": "Nc1nc2c(s1)CCc1c-2c(Br)n(Cc2ccccc2)c1Br", "growth": "33.4%"}
{"smiles": "Nc1nc(N)c2cc(S(=O)(=O)c3ccccc3)ccc2n1", "growth": "49.9% and 57.7%"}
{"smiles": "C=C1CC2(OC1=O)C(=O)N(CCCCCCCCCCCCN1C(=O)C3(CC(=C)C(=O)O3)c3ccccc31)c1ccccc12", "note": "(stereo not given)", "growth": "70.2%"}
{"smiles": "N#Cc1c(N)nc2c(C#N)c(NC(=O)c3ccccc3)nn2c1-c1ccccc1", "growth": "94.1%"}
{"smiles": "COc1ccc(C2c3ccc4ccccc4c3Oc3ncn(CCCn4ccnc4)c(=N)c32)cc1OC", "note": "(stereo not given)", "growth": "47.5%"}
{"smiles": "COc1cc2c(c(OC)c1OC)CCC(c1cccc(C(=O)Nc3cccc(Br)c3)c1)O2", "note": "(stereo not given)", "growth": "58.6%"}
{"smiles": "Cc1cc(C)c2c(Nc3ncnc4c3sc3nc(C)cc(C)c34)n[nH]c2n1", "growth": "92.2%"}
{"smiles": "O=C1c2ccccc2-c2ccccc2C1(Cl)Cl", "growth": "-86.6% (active)"}
{"smiles": "CN=C(N)N/N=C(\\c1ccccc1)c1ccc(Br)cc1", "growth": "1.8% (active)"}
{"smiles": "COc1ccc(C(=O)c2cc3c(N)c(C(=O)Nc4cccc(Cl)c4C)sc3nc2C)cc1", "growth": "-2.98% (active)"}
{"smiles": "CCN1C(=O)N(CC)C2SC(N/N=C/c3cccs3)=NC21", "note": "(stereo not given)", "growth": "32.4%"}
{"smiles": "C#CCSc1nnnn1-c1ccc(Br)c(C)c1", "growth": "67.2%"}
{"smiles": "Nc1nc(NC(=O)Nc2ccc(C(=O)O)cc2)nn1-c1ccc(S(N)(=O)=O)cc1", "growth": "91.6%"}
{"smiles": "CCC(C)(C)C(=O)O[C@H]1C[C@@H](C)C=C2C=C[C@H](C)[C@H](CC[C@@H]3CC(SCCN)CC(=O)O3)[C@H]21", "note": "(stereo not given in full)", "growth": "90.3%"}
{"smiles": "O=C(c1ccccc1)c1c(/C=C/c2ccccc2)c2ccccc2[nH]c1=O", "growth": "94.5%"}
{"smiles": "Cc1ccc([N+](=O)[O-])cc1NC(=O)Nc1cccc(F)c1", "growth": "26.9%"}
{"smiles": "COC(=O)c1cc(O)c2c(c1C(=O)OC)C[C@H]1[C@@H]3CC=C4C[C@@H](O)CC[C@]4(C)[C@H]3CC[C@]21C", "growth": "35.3%"}
{"smiles": "COc1ccc2c(c1)C1(C(=O)N2)C(C#N)=C(c2ccccc2)Nc2c1c(-c1ccccc1)nn2-c1ccccc1", "note": "(stereo not given)", "growth": "76.5%"}
{"smiles": "N=C(N)c1ccc(-c2ccc(-c3cccs3)s2)s1", "growth": "-90.3% (active)"}
{"smiles": "Cc1cc(=O)oc2cc(OC(=O)CN3CCN(C)CC3)ccc12", "growth": "101%"}
{"smiles": "C=C(C)[C@@H]1CC[C@]2(C(=O)O)CC[C@]3(C)[C@H](CC[C@@H]4[C@@]5(C)CCC(N)C(C)(C)[C@@H]5CC[C@]43C)[C@@H]12", "note": "(stereo not given in full)", "growth": "-23.2% (active)"}
{"smiles": "COc1cc(NCCCCC(C)N)c2nccc(C)c2c1", "note": "(stereo not given)", "growth": "10.6%"}
{"smiles": "CC/C(C)=C(\\C)C(=O)O", "growth": "106%"}
